Source: PubChem BioAssay
Rows were chosen to be rich in hits. Some 1.4% of all compounds tested hit in one or more screens of this group.
PTHR1 ag: PTHR1 (human) receptor agonism; 410,000 tested, 0.075% active; Potency, µM (highest dose often 115 µM), for inactives: top-dose activation, most hits filed as activators; Q03431; AID 743266; HEK293 GP2 PTHR1 cells, GloSensor cAMP luminescence, 1 h; further: potency means the concentration at half of the fitted maximal effect; nearly all actives have a fitted effect of over 55% in size
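HEK-293-derived GP2 cells expressing PTHR1 and a GloSensor cAMP reporter, 3,000/well, plated overnight, given luciferin plus IBMX (each 0.5 mM as added) for 1 h at 37 °C, then compound for 1 h at 37 °C. Luminescence was read after 15 min at room temperature.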
Glioma ERSR ind: induces the endoplasmic reticulum stress response in human glioma cells | 420,000 tested, 0.02% active | U87-MG GRP78 promoter luciferase reporter, 16 h | Potency, µM, for the others: at the highest dose activation, most hits filed as activators | AID 602332; further: potency means the concentration at half of the fitted maximal effect; series mostly up to about 76 µM; % of control where 0% means no effect; nearly all actives have a fitted effect of over 35% in size
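Stably transfected U87-MG human glioma cells carrying a GRP78-based luminescent sensor were seeded at 1000 cells/well, pin-dosed with compounds and incubated 16 h. Luciferase reagent was then added, and end-point luminescence was read after 10 min at room temperature.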
KCNH2 3.1 block: blocks the human KCNH2 3.1 channel isoform. U2OS KCNH2 3.1, thallium flux FluxOr; hits give low values. activity change, % (tested at about 1.8 µM). 340,000 tested, 0.95% active. AID 720553;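 active means maximum activity change below -70%; inconclusive means maximum activity change from -70% to -50%; inactive means maximum activity change above -50%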;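 further: thallium influx rate constant from kinetic fluorescence after stimulation buffer; on the % scale 0 is the no-effect control and ±100 the full control effect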
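FluxOr-based Tl+ influx in U2OS cells transduced with KCNH2 3.1 virus; rate constants normalized to DMSO controls.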
RXFP1 agonist: RXFP1 (human) receptor agonism. Potency, µM (doses to about 57.5 µM), for the others: at the top dose activation, usual class: activators. 370,000 tested, 0.3% active. HEK293T-RXFP1 cAMP TR-FRET, 30 min; response scale: percent of porcine relaxin response, buffer zero. AID 2676; further: potency means the concentration at half of the fitted maximal effect; on the % scale 0 is the no-effect control and ±100 the full control effect; nearly all actives have a fitted effect of over 60% in size
Target sequence (Q9HBX9 whole entry, looked up): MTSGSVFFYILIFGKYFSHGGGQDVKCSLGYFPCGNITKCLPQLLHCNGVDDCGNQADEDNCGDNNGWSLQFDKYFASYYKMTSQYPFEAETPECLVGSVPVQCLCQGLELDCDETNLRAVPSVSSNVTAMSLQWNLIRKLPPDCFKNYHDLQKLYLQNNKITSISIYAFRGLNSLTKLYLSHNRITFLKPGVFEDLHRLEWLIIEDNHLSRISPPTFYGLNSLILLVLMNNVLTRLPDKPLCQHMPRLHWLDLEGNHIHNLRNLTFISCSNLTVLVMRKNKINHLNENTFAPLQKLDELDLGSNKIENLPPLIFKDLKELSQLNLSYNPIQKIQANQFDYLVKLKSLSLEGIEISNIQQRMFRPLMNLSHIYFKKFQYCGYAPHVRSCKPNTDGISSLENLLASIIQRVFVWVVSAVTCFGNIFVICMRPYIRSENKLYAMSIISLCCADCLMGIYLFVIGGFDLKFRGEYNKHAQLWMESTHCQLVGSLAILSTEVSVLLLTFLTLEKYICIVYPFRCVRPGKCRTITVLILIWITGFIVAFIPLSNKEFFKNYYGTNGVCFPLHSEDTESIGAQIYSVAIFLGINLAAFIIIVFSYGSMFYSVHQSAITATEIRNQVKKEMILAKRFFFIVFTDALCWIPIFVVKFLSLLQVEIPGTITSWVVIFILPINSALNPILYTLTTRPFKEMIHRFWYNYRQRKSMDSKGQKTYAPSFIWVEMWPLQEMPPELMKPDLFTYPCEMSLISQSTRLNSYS
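HEK293 cells stably expressing RXFP1, treated 30 min at 37C with compounds plus PDE4 inhibitor Ro 20174; cAMP measured by HTRF TR-FRET. Normalized to buffer and 29 nM porcine relaxin; EC50 by Hill fit.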
RXFP1 antag: blocks the human relaxin receptor RXFP1; Q9HBX9; 350,000 tested, 0.59% active; activity change, negative = inhibition, % at 57.5 µM; AID 1259400; HEK293-RXFP1, relaxin-stimulated cAMP HTRF, 30 min; hits give low values;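 active means activity change of -60% or lower, but not beyond a set lower limit; inconclusive means change between -60% and -40%, or beyond the set limit; inactive means change above -40%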; further: on the % scale 0 is the no-effect control and ±100 the full control effect
KCNH2 WT inh: blocks the wildtype human KCNH2 potassium channel; Q12809; U2OS, BacMam KCNH2, thallium flux FluxOr; hits give low values; activity change, % at 1.84 µM; 340,000 tested, 0.37% active; AID 720551;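 active means maximum activity change below -70%; inconclusive means maximum activity change between -70% and -50%; inactive means maximum activity change above -50%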; further: on the % scale 0 is the no-effect control and ±100 the full control effect
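U2OS cells were transduced with wild-type KCNH2 virus (2.03 x 10^8 / mL) for 4 h at room temperature, then cultured overnight at 37 C. Thallium flux was read with FluxOr dye. Rate constants were normalized to DMSO controls.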
* = called active by the depositor; [ ] = remark or other dose. Unless noted, the call rests on the fitted dose curve; in most records, active means well fitted curve in the direction sought with a large enough effect; inconclusive means small, poorly fitted or top-dose-only effect, or another doubt; inactive means no such curve, though single readings can be large; an effect the other way counts as inactive or inconclusive.

For COc1cc(/C=C2\SC(=O)N(CCN)C2=O)ccc1OS(=O)(=O)c1cc(C)ccc1C the results were PTHR1 ag inactive, Glioma ERSR ind -16%, KCNH2 3.1 block -10, RXFP1 agonist -2%, RXFP1 antag -72* and KCNH2 WT inh 4.
COc1ccc2[nH]c(=O)c(-c3nnn(-c4ccc(Cl)nc4)n3)cc2c1 was read as PTHR1 ag -12%, Glioma ERSR ind 0%, KCNH2 3.1 block -99* and KCNH2 WT inh -2.
`Cc1coc2c(C)c3oc(=O)c(CCC(=O)N4CCC(C(=O)NCCCC(=O)O)(c5ccccc5)CC4)c(C)c3cc12` gave PTHR1 ag inactive, Glioma ERSR ind -5%, KCNH2 3.1 block -197*, RXFP1 agonist 1%, RXFP1 antag -12 and KCNH2 WT inh -21.
`O=C1N/C(=C/c2ccc(N3CCOCC3)cc2)C(=O)N1Cc1ccc(F)cc1` gave PTHR1 ag inactive, Glioma ERSR ind -3%, KCNH2 3.1 block -17, RXFP1 agonist 2%, RXFP1 antag 2 and KCNH2 WT inh -1.
For Brc1ccc(-c2nn3c(-c4ccco4)nnc3s2)o1 the results were PTHR1 ag -1%[57.5 µM], Glioma ERSR ind 1%, KCNH2 3.1 block 1, RXFP1 agonist 13µM*, RXFP1 antag -23 and KCNH2 WT inh 4.
CCN(CC)c1ccc(C(=C2C=CC(=[N+](CC)CC)C=C2)c2ccc(S(=O)(=O)O)cc2S(=O)(=O)[O-])cc1 was read as PTHR1 ag -17%, Glioma ERSR ind -15%, KCNH2 3.1 block 1, RXFP1 antag -90* and KCNH2 WT inh -11.
Screening N#CCC(=O)Nc1ccc(C(=O)OCC(=O)NC(=O)Nc2ccc3c(c2)OCCO3)cc1 returned PTHR1 ag -7%, Glioma ERSR ind 1%, KCNH2 3.1 block 10, RXFP1 antag 0 and KCNH2 WT inh 0.
Screening COc1ccc(C(=O)/C(=C\c2ccco2)N2C=CC=CC2=C(C#N)C#N)cc1 returned PTHR1 ag -35%, Glioma ERSR ind -14%, KCNH2 3.1 block -10, RXFP1 agonist 2%, RXFP1 antag -75* and KCNH2 WT inh -10.
`O=S1(=O)C[C@@H]2N=C(N/N=C/c3ccccc3)S[C@@H]2C1` gave PTHR1 ag -14%, Glioma ERSR ind -3%, KCNH2 3.1 block -2, RXFP1 agonist 2%, RXFP1 antag -1 and KCNH2 WT inh 1.
COc1cccc(Nc2ncnc3ccc(Br)cc23)c1 was read as PTHR1 ag -65%, Glioma ERSR ind -5%, KCNH2 3.1 block 4, RXFP1 antag -3 and KCNH2 WT inh -7.
Screening CCOC(=O)CSc1nc2ccccc2c(=O)n1Cc1ccco1 returned PTHR1 ag inactive, Glioma ERSR ind -1%, KCNH2 3.1 block 0, RXFP1 agonist 0%, RXFP1 antag -3 and KCNH2 WT inh 3.
Cc1nnc(SCC(=O)Nc2cc(S(=O)(=O)N3CCCC3)ccc2Cl)n1C1CC1 was read as PTHR1 ag -8%, Glioma ERSR ind -4%, KCNH2 3.1 block -97*, RXFP1 agonist 16%, RXFP1 antag 2 and KCNH2 WT inh 1.
For CCOC(=O)C(Cc1c[nH]c2ccccc12)NC(=O)COc1ccc(Cl)cc1 (stereo unspecified) the results were PTHR1 ag -52%, Glioma ERSR ind inconclusive, RXFP1 agonist 3% and RXFP1 antag -28.
`CCSc1nnc(NC(NC(C)=O)(C(F)(F)F)C(F)(F)F)s1` gave PTHR1 ag -22%, Glioma ERSR ind -2%, KCNH2 3.1 block -1, RXFP1 agonist 2%, RXFP1 antag 22 and KCNH2 WT inh -1.
Clc1cccc(-n2ncc3c(NC4CCCCC4)ncnc32)c1 was read as PTHR1 ag inactive, Glioma ERSR ind -7%, RXFP1 agonist 9% and RXFP1 antag -70*.
CCCS(=O)(=O)NCCc1cc2c(C)ccc(C)c2[nH]c1=O was read as PTHR1 ag -21%, Glioma ERSR ind -3%, KCNH2 3.1 block -12, RXFP1 agonist 4% and KCNH2 WT inh 1.
For COc1ccc(/C=C2\SC(N3CCCCC3)=NC2=O)cc1 the results were PTHR1 ag inactive, Glioma ERSR ind 9%, KCNH2 3.1 block 9, RXFP1 agonist -1%, RXFP1 antag -9 and KCNH2 WT inh -12.
Screening Cc1ccc2c(=O)c(C(=O)c3ccccc3)cn(CC(=O)Nc3ccccc3C)c2n1 returned PTHR1 ag inactive, Glioma ERSR ind 1%, RXFP1 agonist inconclusive and RXFP1 antag -13.
`CCNC(=O)C1(C)CCCN(Cc2cccc3ccccc23)C1` (stereo unspecified) gave PTHR1 ag inactive and Glioma ERSR ind -2%.
For O=C(COc1cccnc1[N+](=O)[O-])N1N=C(c2ccc(Cl)cc2)CC1c1ccco1 (stereo unspecified) the results were PTHR1 ag -6%, Glioma ERSR ind -6%, KCNH2 3.1 block -33, RXFP1 agonist -1%, RXFP1 antag -3 and KCNH2 WT inh 18.
For COc1ccc(C(=O)N/N=C/c2ccc(OC)c(CN3CCN(c4ccc(F)cc4)CC3)c2)cc1 the results were PTHR1 ag -41%, Glioma ERSR ind -4%, KCNH2 3.1 block -110*, RXFP1 agonist 0%, RXFP1 antag -8 and KCNH2 WT inh -168*.
`COc1cccc(C(=O)NNC(=O)C(=O)Nc2ccc(C)cc2)c1` gave PTHR1 ag inactive, Glioma ERSR ind 12%, KCNH2 3.1 block 1, RXFP1 agonist 0%, RXFP1 antag 1 and KCNH2 WT inh 0.
For CCCOc1ccccc1Cn1c(=O)sc2ccccc21 the results were PTHR1 ag inactive, Glioma ERSR ind 1%, RXFP1 agonist 0% and RXFP1 antag -62*.
COc1ccc(-c2cc(C(F)(F)F)nc(N3CCN(Cc4ccccc4)CC3)n2)cc1OC was read as PTHR1 ag inactive, Glioma ERSR ind 3%, KCNH2 3.1 block 4, RXFP1 agonist 4%, RXFP1 antag -6 and KCNH2 WT inh -21.
CSc1ccc(C2C(C(=O)c3ccco3)=C(O)C(=O)N2c2nnc(SC)s2)cc1 (stereo unspecified) was read as PTHR1 ag -26%, Glioma ERSR ind 1%, KCNH2 3.1 block 7, RXFP1 agonist 16µM*, RXFP1 antag -2 and KCNH2 WT inh -26.
For CCN(CC)CCNCC(O)(c1ccc(Cl)cc1)c1ccc(Cl)cc1 the results were PTHR1 ag inactive, Glioma ERSR ind -3%, KCNH2 3.1 block -91*, RXFP1 agonist 1%, RXFP1 antag -23 and KCNH2 WT inh inconclusive.
